Source: the supplement of paper PMC12645437, “Orthogonal IMiD-Degron Pairs Induce Selective Protein Degradation in Cells” (ACS Chemical Biology, 2025)
Whole data set: some 8,300 sequences, median “log2 fold change of degron read counts, EGFP-low vs EGFP+ sorted cells (limma voom), compound-induced degradation” near -1.1, cut for the highest 2% near 3.2. Many of the other results were omitted from the sample, so the highest values are more common in it than they were.

T1: CRBN, Q96SW2
T1 chain: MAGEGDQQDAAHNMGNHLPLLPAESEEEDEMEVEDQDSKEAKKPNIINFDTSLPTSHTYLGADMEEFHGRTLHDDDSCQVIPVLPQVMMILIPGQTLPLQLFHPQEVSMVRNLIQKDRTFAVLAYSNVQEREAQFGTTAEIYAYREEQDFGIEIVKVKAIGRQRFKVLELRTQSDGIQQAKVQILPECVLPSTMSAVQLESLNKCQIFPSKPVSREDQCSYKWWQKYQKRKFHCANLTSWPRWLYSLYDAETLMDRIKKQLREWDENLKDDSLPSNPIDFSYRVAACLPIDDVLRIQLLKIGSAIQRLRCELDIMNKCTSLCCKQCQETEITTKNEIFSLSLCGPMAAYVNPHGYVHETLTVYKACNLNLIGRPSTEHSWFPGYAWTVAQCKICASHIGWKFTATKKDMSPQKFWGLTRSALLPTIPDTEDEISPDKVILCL

B1: 46L_47H_49N_50Q_52G_53F_54W_55C_67L_, Q9UKT9 (peptide)
chain: LHCNQCGFWCTQKGNLLRHIKL
B2: 46F_47R_49P_50I_52G_53H_54H_55F_67L_, Q9UKT9 (peptide)
chain: FRCPICGHHFTQKGNLLRHIKL
B3: 46F_47F_49E_50I_52G_53A_54N_55F_67L_, Q9UKT9 (peptide)
chain: FFCEICGANFTQKGNLLRHIKL
B4: 46F_47E_49E_50I_52G_53A_54N_55F_67L_, Q9UKT9 (peptide)
chain: FECEICGANFTQKGNLLRHIKL
B5: 46F_47Y_49E_50I_52G_53A_54N_55F_67L_, Q9UKT9 (peptide)
chain: FYCEICGANFTQKGNLLRHIKL
B6: 46F_47Q_49E_50I_52G_53A_54N_55F_67L_, Q9UKT9 (peptide)
chain: FQCEICGANFTQKGNLLRHIKL
B7: 46F_47W_49E_50I_52G_53A_54N_55F_67L_, Q9UKT9 (peptide)
chain: FWCEICGANFTQKGNLLRHIKL
B8: 46F_47K_49E_50I_52G_53A_54N_55F_67L_, Q9UKT9 (peptide)
chain: FKCEICGANFTQKGNLLRHIKL
B9: 46F_47L_49E_50I_52G_53A_54N_55F_67L_, Q9UKT9 (peptide)
chain: FLCEICGANFTQKGNLLRHIKL
B10: 46F_47T_49E_50I_52G_53A_54N_55F_67L_, Q9UKT9 (peptide)
chain: FTCEICGANFTQKGNLLRHIKL
B11: 46F_47N_49E_50I_52G_53A_54N_55F_67L_, Q9UKT9 (peptide)
chain: FNCEICGANFTQKGNLLRHIKL
B12: 46F_47S_49E_50I_52G_53A_54N_55F_67L_, Q9UKT9 (peptide)
chain: FSCEICGANFTQKGNLLRHIKL
B13: 46F_47A_49E_50I_52G_53A_54N_55F_67L_, Q9UKT9 (peptide)
chain: FACEICGANFTQKGNLLRHIKL
B14: 46F_47G_49E_50I_52G_53A_54N_55F_67L_, Q9UKT9 (peptide)
chain: FGCEICGANFTQKGNLLRHIKL
B15: 46F_47C_49E_50Q_52G_53A_54M_55F_67L_, Q9UKT9 (peptide)
chain: FCCEQCGAMFTQKGNLLRHIKL
B16: 46F_47H_49N_50V_52G_53A_54R_55F_67L_, Q9UKT9 (peptide)
chain: FHCNVCGARFTQKGNLLRHIKL
B17: 46L_47N_49P_50I_52G_53F_54L_55C_67L_, Q9UKT9 (peptide)
chain: LNCPICGFLCTQKGNLLRHIKL
B18: 46F_47Q_49S_50V_52G_53H_54D_55F_67L_, Q9UKT9 (peptide)
chain: FQCSVCGHDFTQKGNLLRHIKL
B19: 46F_47I_49N_50Q_52G_53H_54F_55F_67L_, Q9UKT9 (peptide)
chain: FICNQCGHFFTQKGNLLRHIKL
B20: 46F_47K_49E_50I_52G_53H_54F_55F_67L_, Q9UKT9 (peptide)
chain: FKCEICGHFFTQKGNLLRHIKL
B21: 46F_47Q_49N_50V_52G_53A_54C_55F_67L_, Q9UKT9 (peptide)
chain: FQCNVCGACFTQKGNLLRHIKL
B22: 46L_47H_49P_50I_52G_53F_54K_55C_67L_, Q9UKT9 (peptide)
chain: LHCPICGFKCTQKGNLLRHIKL
B23: 46L_47G_49P_50I_52G_53F_54K_55C_67L_, Q9UKT9 (peptide)
chain: LGCPICGFKCTQKGNLLRHIKL
B24: 46L_47E_49P_50I_52G_53F_54K_55C_67L_, Q9UKT9 (peptide)
chain: LECPICGFKCTQKGNLLRHIKL
B25: 46L_47D_49P_50I_52G_53F_54K_55C_67L_, Q9UKT9 (peptide)
chain: LDCPICGFKCTQKGNLLRHIKL
B26: 46L_47F_49P_50I_52G_53F_54K_55C_67L_, Q9UKT9 (peptide)
chain: LFCPICGFKCTQKGNLLRHIKL
B27: 46L_47S_49P_50I_52G_53F_54K_55C_67L_, Q9UKT9 (peptide)
chain: LSCPICGFKCTQKGNLLRHIKL
B28: 46L_47Q_49P_50I_52G_53F_54K_55C_67L_, Q9UKT9 (peptide)
chain: LQCPICGFKCTQKGNLLRHIKL
B29: 46L_47V_49P_50I_52G_53F_54K_55C_67L_, Q9UKT9 (peptide)
chain: LVCPICGFKCTQKGNLLRHIKL
B30: 46L_47R_49P_50I_52G_53F_54K_55C_67L_, Q9UKT9 (peptide)
chain: LRCPICGFKCTQKGNLLRHIKL

Molecular target: T1, CRBN, Q96SW2
Experiment: log2 fold change of degron read counts, EGFP-low vs EGFP+ sorted cells (limma voom), compound-induced degradation; higher = more compound-induced degradation of the degron-EGFP fusion; degrons are variants of IKZF1/3 zinc finger 2; compound dose not given here
Details: Jurkat, 18 h
[1] = compound: compound 19 (5-tert-butyl-thalidomide)
[2] = compound: compound 22 (5-morpholino-thalidomide)
[3] = compound: compound 33 (diphenyl IMiD analogue)
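Also: pooled lentiviral library of zinc finger degron-EGFP fusions in mCherry-positive Jurkat cells, FACS-sorted after compound exposure, with degron abundance counted by next-generation sequencing.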

Sequence	log2 fold change of degron read counts [1]	log2 fold change of degron read counts [2]	log2 fold change of degron read counts [3]	log2 fold change of degron read counts (compound: thalidomide)
B1	-0.827	-1.3	-1.08	-0.88
B2	-2.39	-2.52	-1.52	-1.56
B3	3.08	3.63	1.75	1.6
B4	0.0673	-1.05	2.35	2.43
B5	3.74	3.68	2.63	1.54
B6	0.735	1.47	1.94	3.59
B7	3.41	3.78	2.28	1.57
B8	-1.06	-1.95	-2.41	-0.806
B9	0.58	-0.667	1.21	1.75
B10	0.227	1.78	1.46	2.43
B11	2.42	0.457	-0.158	-0.463
B12	2.11	1.59	1.31	0.441
B13	2.93	1.89	1.07	0.575
B14	1.01	0.765	1.12	0.771
B15	-1.3	-2.03	-0.276	-1.41
B16	0.139	-0.199	-0.986	-1.05
B17	-0.106	0.152	0.208	0.391
B18	-3.43	-3.8	-3.18	-3.17
B19	-2.52	-2.59	-2.06	-2.52
B20	-2.55	-2.68	-2.97	-2.85
B21	-1.23	0.797	0.868	3.21
B22	2.19	2.18	1.15	1.4
B23	3.67	1.98	-0.000486	1.27
B24	0.756	-0.257	0.961	3.26
B25	0.605	0.0419	-0.53	2.02
B26	2.81	2.98	1.2	1.42
B27	2.15	1.87	0.118	1.77
B28	0.793	2.43	0.554	3.4
B29	0.655	2.13	0.489	2.78
B30	-0.023	-0.151	0.993	1.4
